Test [1] in a line: Nuclear factor erythroid 2-related factor 2/antioxidant responsive element (Nrf2/ARE) small molecule agonists: luciferase reporter gene qHTS assay in human keratinocytes (AID 1919969). Also: nearly all actives have a fitted effect of over 35% in size. On the technique in general: In a reporter assay the amount or activity of a reporter protein is the signal.
Test [2] deals with Gonadotropin-releasing hormone receptor (Homo sapiens) (UniProt P30968). Briefly: Human gonadotropin-releasing hormone receptor (GnRHR) small molecule agonists, calcium flux assay in GnRHR-HEK293 cells (AID 1920063). Also: nearly all actives have a fitted effect of over 35% in size. Also: potency is read from the fitted curve at half-maximal effect. In a few lines:
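HEK293 cells stably expressing human GnRHR were plated 18 h at 37 °C, loaded with calcium dye 1 h at 37 °C, then given compound in agonist mode; fluorescence (Ex/Em 480/540) read kinetically for 3 min at 1 s intervals.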

Test [3] deals with KiSS-1 receptor (Homo sapiens) (UniProt Q969F8). Briefly: Human kisspeptin (KISS1R) small molecule agonists, calcium flux assay in KISS1R-HEK293 cells (AID 1920064; active = well fitted activation curve with a large enough effect in the repeat runs; also: potency is read from the fitted curve at half-maximal effect). An outline of the steps: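 HEK293 cells stably expressing human KISS1R were plated 18 h at 37 °C, loaded with calcium dye for 1 h at 37 °C, then given compound by pin tool. Fluorescence (Ex/Em 480/540) was read kinetically for 3 min.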
On the technique in general: Calcium assays in cells follow changes in intracellular calcium, usually with a dye or a luminescent sensor.

The nature of test [4]: G protein-coupled receptor (GPCR) small molecule agonists, calcium flux assay: HEK293 wild type cell line counter screen (AID 1920065). Also: potency is read from the fitted curve at half-maximal effect. An outline of the steps: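 Cells were plated and cultured 18 h at 37 C/5% CO2, then loaded with calcium dye for 1 h at 37 C. Compounds in DMSO were pin-transferred in agonist mode, and fluorescence (Ex/Em 480/540) was read kinetically for 3 min at 1 s intervals.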

The nature of test [5]: p53 small molecule agonists, cell-based qHTS assay with human liver microsomes (AID 1963577). An outline of the steps: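 p53RE-bla cells, 4,000/well, compound added after 5 h, with human liver microsomes 0.5 mg/mL and NADPH 0.5 mg/mL final; 16 h at 37 C, then LiveBLAzer 2 h RT, fluorescence.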
Test [6] is described as follows: p53 small molecule agonists, cell-based qHTS assay with rat liver microsomes (AID 1963578). In a few lines: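 p53RE-bla cells, 4,000/well, pre-incubated 5 h, then given compounds plus rat liver microsomes (0.5 mg/mL final) and NADPH (0.5 mg/mL final). Incubation 16 h at 37 C; beta-lactamase reporter read by LiveBLAzer fluorescence after 2 h at room temperature.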
In general terms: qHTS replaces the single test concentration by a dilution series.

Test [7] is described as follows: p53 small molecule agonists, cell-based qHTS assay with human liver microsomes: qHTS cell viability counter screen (AID 1963579). Also: nearly all actives have a fitted effect of over 45% in size. An outline of the steps: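 p53RE-bla cells, 4,000/well, dosed 5 hours after plating, with human liver microsomes (0.5 mg/mL final) plus NADPH (0.5 mg/mL final), 16 hours at 37 C. Viability read as CellTiter-Glo luminescence after 30 min at room temperature.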

Test [8] in a line: p53 small molecule agonists, cell-based qHTS assay: qHTS cell viability counter screen (AID 1963581). Also: nearly all actives have a fitted effect of over 45% in size. An outline of the steps: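 p53RE-bla HCT-116 cells were exposed to compounds for 16 h at 37 C; after the beta-lactamase FRET read in the same wells, CellTiter-Glo was added and luminescence (intracellular ATP) read after 30 min at room temperature.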
A short description of test [9]: p53 small molecule agonists, cell-based qHTS assay (AID 1963582; active = well fitted activation curve with a large enough effect in the signal ratio in the repeat runs, not every such curve was filed as active; the % refers to the signal ratio). In a few lines: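 p53RE-bla beta-lactamase reporter cells rested 5 h at 37 C/5% CO2, then received compounds in DMSO by pin transfer and were incubated 16 h at 37 C. LiveBLAzer B/G FRET substrate was loaded for 2 h at room temperature before fluorescence reading.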
The target in test [10] is 5-hydroxytryptamine receptor 2A (Homo sapiens) (UniProt P28223). Briefly: 5-hydroxytryptamine receptor 2A (HTR2A) small molecule antagonists, cell-based qHTS assay (AID 1963586). Also: nearly all actives have a fitted effect of over 45% in size. In a few lines:
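Antagonist-mode intracellular calcium assay: DOI (4 nM) added after 5 min compound pre-incubation at room temperature to dye-loaded HTR2A-CHO cells. Fluorescence followed for 3 min, sampled every second.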

Test [11] shares this target. Briefly: 5-hydroxytryptamine receptor 2A (HTR2A) small molecule agonists, cell-based qHTS assay (AID 1963587). Also: nearly all actives have a fitted effect of over 30% in size. Also: potency is read from the fitted curve at half-maximal effect. In a few lines: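 CHO cells stably expressing human HTR2A, plated 18 h, loaded with calcium dye 1 h at 37 C. Agonist mode: compounds added and intracellular calcium fluorescence recorded kinetically for 2 min at 1 sec intervals.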
Test [12] deals with Muscarinic acetylcholine receptor M1 (Homo sapiens) (UniProt P11229). Briefly: Cholinergic receptor muscarinic 1 (CHRM1) small molecule antagonists, cell-based qHTS assay (AID 1963588). Also: nearly all actives have a fitted effect of over 40% in size. Also: potency is read from the fitted curve at half-maximal effect. An outline of the steps:
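CHRM1-CHO calcium-flux assay, antagonist mode. Cells were seeded 18 h, dye-loaded 1 h at 37 C and given compound for 5 min at RT, then acetylcholine was added at 50nM. FDSS fluorescence was read 3 min; 15 concentrations, three runs.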

Test [13] has the same target. Briefly: Cholinergic receptor muscarinic 1 (CHRM1) small molecule agonists, cell-based qHTS assay (AID 1963589). Also: nearly all actives have a fitted effect of over 35% in size. An outline of the steps: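 CHO cells stably expressing human CHRM1, seeded 18 h at 37 C/5% CO2, dye-loaded 1 h at 37 C, then given compound in agonist mode; intracellular calcium fluorescence read kinetically at 1 s intervals. Fifteen concentrations, three independent runs.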

Test [14] can be described thus: cAMP Responsive Elements (CRE) small molecule agonists, cell-based qHTS assay (AID 1963590). In a few lines:
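CRE-bla HEK 293T cells in DMEM with 10% dialyzed FBS, NEAA, pyruvate and 25 mM HEPES were plated 18 h at 37 C/5% CO2, then exposed to compounds in DMSO for 3 h before LiveBLAzer B/G FRET substrate addition.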

Test [15] is described as follows: cAMP Responsive Elements (CRE) small molecule antagonists, cell-based qHTS assay (AID 1963591; active = well fitted inhibition curve with a large enough effect in the signal ratio in the repeat runs, not every such curve was filed as active; the % refers to the signal ratio). In a few lines:
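CRE-bla HEK293T cells were plated 18 h at 37 °C/5% CO2, pinned with compound in DMSO, then stimulated with NKH477 at 0.25 uM final for 3 h. LiveBLAzer B/G FRET substrate was added and plates incubated 2 h at room temperature.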

Test [16] addresses Beta-2 adrenergic receptor (Homo sapiens) (UniProt P07550). Briefly: Adrenergic beta2 receptor (ADRB2) small molecule antagonists, cell-based qHTS assay (AID 1963592). Also: series mostly up to about 92 µM; nearly all actives have a fitted effect of over 50% in size. An outline of the steps: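 Cells (CHO, stable ADRB2 overexpression) incubated 18-20hr at 37C; compounds added from DMSO; agonist mix (1nM isoproterenol, 100uM IBMX, 25uM Ro-20-1724) added; 0.5hr RT; d2-cAMP and anti-cAMP-cryptate added; 1hr RT; 665/615 nm read.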

Test [17] deals with D(2) dopamine receptor (Homo sapiens) (UniProt P14416). Description: Dopamine D2 receptor (DRD2) small molecule agonists, cell-based qHTS assay (AID 1963594). Also: nearly all actives have a fitted effect of over 35% in size. In a few lines: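 HEK293 cells stably expressing human DRD2, pre-treated with PDE inhibitor Ro20-1724 (0.1 mM final) and compound 10 min at room temperature, then stimulated with NKH477 (200nM […]) for 30 min. cAMP read by HTRF (665/620 nm).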

The target is the same in test [18]. Briefly: Dopamine D2 receptor (DRD2) small molecule antagonists, cell-based qHTS assay (AID 1963595; active = well fitted inhibition curve with a large enough effect in the signal ratio in the repeat runs, with a control signal flat; the % refers to the signal ratio). An outline of the steps:
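Antagonist mode in DRD2-HEK293 cells: after compound addition with 0.1 mM Ro20-1724, cells received quinpirole (12 nM) and NKH477 (200 nM) for 30 min at room temperature; HTRF cAMP read after 1 h detection.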

The nature of test [19]: p53 small molecule agonists, cell-based qHTS assay with rat liver microsomes: qHTS cell viability counter screen (AID 1963580). Also: nearly all actives have a fitted effect of over 45% in size. An outline of the steps: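 Viability is assessed in parallel with the p53 reporter read: HCT-116 p53RE-bla cells receive compounds plus rat microsomes and NADPH (0.5 mg/mL final apiece), incubate 16 h at 37 C, and then CellTiter-Glo luminescence is recorded.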

This is an account of results in PubChem BioAssay (Tox21).

The structures appear in SMILES notation. Values without a mark were called inactive. Results filed as inconclusive are left out. The source made the active and inactive calls. Unless noted, calls follow the shape of the full dose curve.
% is scaled to controls: 0 for no effect and ±100 for the full control effect.

Chain of Muscarinic acetylcholine receptor M1 (Homo sapiens) (P11229 whole entry, looked up): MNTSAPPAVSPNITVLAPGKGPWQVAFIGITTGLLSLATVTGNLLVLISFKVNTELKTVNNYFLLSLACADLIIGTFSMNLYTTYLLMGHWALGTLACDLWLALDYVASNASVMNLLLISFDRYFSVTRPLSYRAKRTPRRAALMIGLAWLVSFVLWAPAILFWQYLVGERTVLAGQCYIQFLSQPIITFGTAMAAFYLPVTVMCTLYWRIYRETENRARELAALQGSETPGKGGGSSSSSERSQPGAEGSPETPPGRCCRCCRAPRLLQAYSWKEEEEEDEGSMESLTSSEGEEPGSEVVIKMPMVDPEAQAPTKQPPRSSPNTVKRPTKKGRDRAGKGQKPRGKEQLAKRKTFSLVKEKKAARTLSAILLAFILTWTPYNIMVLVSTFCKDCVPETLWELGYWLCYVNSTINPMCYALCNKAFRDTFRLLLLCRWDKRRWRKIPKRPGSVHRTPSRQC
Chain of Beta-2 adrenergic receptor (Homo sapiens) (P07550 whole entry, looked up): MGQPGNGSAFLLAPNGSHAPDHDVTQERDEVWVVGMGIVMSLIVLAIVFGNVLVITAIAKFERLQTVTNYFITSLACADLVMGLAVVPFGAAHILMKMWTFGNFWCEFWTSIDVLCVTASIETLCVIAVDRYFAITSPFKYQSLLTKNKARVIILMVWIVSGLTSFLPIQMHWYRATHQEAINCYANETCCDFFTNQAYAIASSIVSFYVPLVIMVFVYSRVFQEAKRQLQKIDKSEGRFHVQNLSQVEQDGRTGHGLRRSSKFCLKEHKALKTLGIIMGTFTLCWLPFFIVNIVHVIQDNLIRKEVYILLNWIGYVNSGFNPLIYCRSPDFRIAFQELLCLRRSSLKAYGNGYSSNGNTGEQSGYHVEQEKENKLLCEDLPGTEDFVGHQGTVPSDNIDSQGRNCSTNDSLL
Chain of 5-hydroxytryptamine receptor 2A (Homo sapiens) (P28223 whole entry, looked up): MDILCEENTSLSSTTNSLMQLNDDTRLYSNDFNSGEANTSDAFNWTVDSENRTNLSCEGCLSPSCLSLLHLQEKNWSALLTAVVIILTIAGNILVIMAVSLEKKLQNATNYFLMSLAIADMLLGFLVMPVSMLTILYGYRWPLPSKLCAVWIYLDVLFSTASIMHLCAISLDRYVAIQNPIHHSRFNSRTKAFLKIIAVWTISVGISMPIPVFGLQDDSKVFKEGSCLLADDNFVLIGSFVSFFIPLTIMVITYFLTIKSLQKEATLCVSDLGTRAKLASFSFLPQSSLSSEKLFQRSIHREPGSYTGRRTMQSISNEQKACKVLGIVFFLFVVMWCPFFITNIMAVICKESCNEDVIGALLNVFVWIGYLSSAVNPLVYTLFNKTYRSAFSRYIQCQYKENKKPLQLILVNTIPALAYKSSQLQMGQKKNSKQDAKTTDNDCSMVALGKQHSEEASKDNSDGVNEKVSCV
Chain of D(2) dopamine receptor (Homo sapiens) (P14416 whole entry, looked up): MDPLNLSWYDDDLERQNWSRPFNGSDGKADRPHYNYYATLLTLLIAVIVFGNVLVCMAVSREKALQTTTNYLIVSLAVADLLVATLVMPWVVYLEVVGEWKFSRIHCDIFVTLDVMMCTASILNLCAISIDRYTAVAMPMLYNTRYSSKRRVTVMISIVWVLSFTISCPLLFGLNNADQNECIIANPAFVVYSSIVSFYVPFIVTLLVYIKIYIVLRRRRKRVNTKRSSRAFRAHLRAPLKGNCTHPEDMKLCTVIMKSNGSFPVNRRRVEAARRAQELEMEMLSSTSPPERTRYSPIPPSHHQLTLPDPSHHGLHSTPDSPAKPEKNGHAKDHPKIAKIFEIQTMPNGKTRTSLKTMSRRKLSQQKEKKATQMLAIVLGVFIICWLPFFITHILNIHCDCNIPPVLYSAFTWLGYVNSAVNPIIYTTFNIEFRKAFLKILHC
Chain of KiSS-1 receptor (Homo sapiens) (Q969F8 whole entry, looked up): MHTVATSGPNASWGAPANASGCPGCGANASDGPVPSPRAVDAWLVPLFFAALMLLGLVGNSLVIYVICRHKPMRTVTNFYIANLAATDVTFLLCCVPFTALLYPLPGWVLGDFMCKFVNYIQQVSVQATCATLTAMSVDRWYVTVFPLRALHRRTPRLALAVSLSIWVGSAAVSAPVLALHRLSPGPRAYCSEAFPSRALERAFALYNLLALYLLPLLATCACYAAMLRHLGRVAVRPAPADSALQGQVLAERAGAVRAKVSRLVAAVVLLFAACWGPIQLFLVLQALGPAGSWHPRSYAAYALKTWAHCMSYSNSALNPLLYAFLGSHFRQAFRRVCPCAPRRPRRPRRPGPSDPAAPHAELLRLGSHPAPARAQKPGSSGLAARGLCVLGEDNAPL
Chain of Gonadotropin-releasing hormone receptor (Homo sapiens) (P30968 whole entry, looked up): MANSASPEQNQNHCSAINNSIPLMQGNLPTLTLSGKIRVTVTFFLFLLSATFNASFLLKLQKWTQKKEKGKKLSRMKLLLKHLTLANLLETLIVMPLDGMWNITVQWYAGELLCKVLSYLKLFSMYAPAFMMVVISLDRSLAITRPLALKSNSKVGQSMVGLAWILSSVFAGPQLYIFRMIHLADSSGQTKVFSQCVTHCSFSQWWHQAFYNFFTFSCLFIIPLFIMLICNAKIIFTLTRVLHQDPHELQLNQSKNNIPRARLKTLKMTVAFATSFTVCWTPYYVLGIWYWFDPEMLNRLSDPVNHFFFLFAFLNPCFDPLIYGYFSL

`CC1=NN(c2ccc(S(=O)(=O)O)cc2)C(=O)C1N=Nc1ccccc1` (stereo not drawn): the Potency entry in test [1], in test [2], in test [3], in test [4], in [5] and in test [6] was “inactive” throughout. Moreover, the Potency entry in test [7], in test [8], in test [9], in test [10], in [11] and in test [12] was “inactive” in each case. In addition, the Potency result in test [13], in test [14], in [15], in [16], in [17] and in test [18] was “inactive” each time.

As to `Nc1ccn(C2CO[C@H](CO)O2)c(=O)n1` (stereo partly drawn), the Potency result in [1], in [5], in test [6], in test [7], in test [19] and in test [12] was “inactive” throughout. For the same molecule, the Potency result in test [15], in test [16], in test [17] and in [18] was “inactive” each time. The Potency was 4.25 µM (active) in test [2], 6.74 µM (active) in test [3], 16.9 µM (active) in test [4] and 7.56 µM (active) in test [11].

Regarding `CN(C)C(=O)NC1(c2ccccc2)CCN(CCC[C@]2(c3ccc(Cl)c(Cl)c3)CCCN(C(=O)c3ccccc3)C2)CC1`, the activity, positive = activation in test [1] is 6.8% [at 19 µM]. In addition, the activity change in [2] was -0.446% [at 11.8 µM, hits give high values]. Besides, the activation is 0.0463% [at 15.8 µM] in [3]; 0.0814% [at 11.8 µM] in test [4]; 8.31% [at 13.5 µM] in test [5]; 0.0763% [at 13.6 µM] in test [6]; -4.21% [at 13.5 µM] in test [9]; 1.46% [at 15.9 µM] in [11]. Moreover, the activation in test [13] is 0.44% [at 15.8 µM]; in [17] it was -11.2% [at 19 µM]. The activity change, negative = cytotoxicity in test [7] was -5.88% [at 13.5 µM]; in [19], -4.37% [at 13.5 µM]. Besides, the results for the activity, negative = inhibition in [10] and in [12] were 9.02% [at 12.7 µM] and -18.4% [at 12.6 µM], respectively. In addition, the activity change, negative = inhibition in test [16] was 9.65% [at 19 µM].

Take `CSc1ccc(/C=C2/C(C)=C(CC(=O)O)c3cc(F)ccc32)cc1`: the Potency entry in test [1], in [2], in test [3], in test [4], in test [5] and in test [6] was “inactive” in each case. The Potency result in test [7], in test [19], in test [16], in test [17] and in [18] was “inactive” throughout.

On to `CCCCC(CC)CN1CN(CC(CC)CCCC)CC(C)(N)C1` (stereo not drawn), for which the Potency result in test [1], in test [2], in test [3], in [4], in [5] and in test [6] was “inactive” throughout. Further, the Potency entry in test [7], in test [19], in test [8], in test [9], in test [12] and in test [13] was “inactive” throughout. The Potency result in test [15], in [16], in [17] and in test [18] was “inactive” each time.

In the case of `CC1CCCCN1CCCOC(=O)c1ccc(OC2CCCCC2)cc1` (stereo not drawn), the Potency result in test [1], in test [2], in [3], in [4], in [5] and in test [6] was “inactive” each time. Also, the Potency result in [7], in test [19], in test [8], in test [13], in [14] and in [16] was “inactive” in each case. The Potency entry in test [17] and in [18] was “inactive” each time. For the same molecule, in [12], the Potency was 0.365 µM (active).

`CC1(C)O[C@@H]2C[C@H]3[C@@H]4CCC5=CC(=O)C=C[C@]5(C)[C@H]4[C@@H](O)C[C@]3(C)[C@]2(C(=O)CO)O1`: the Potency result in test [1], in test [2], in test [3], in test [4], in test [5] and in test [6] was “inactive” each time. Further, the Potency entry in test [7], in test [19], in [8], in [9], in test [11] and in test [13] was “inactive” in each case. For the same molecule, the Potency result in [16] and in test [17] was “inactive” throughout.
